RE007 growth inh: less growth of the S. pombe RE007 Vpr strain; Potency, µM (titrated, usually from 92.2 µM), most hits filed as inhibitors; S. pombe RE007 Vpr strain, BacTiter-Glo ATP luminescence, 24 h; hit rate 0.21% among 360,000; active = well fitted falling curve with a large enough effect; inconclusive = small, poorly fitted or top-dose-only effect; inactive = no such curve, though single readings can be large or run the other way; note: nearly all actives have a fitted effect of over 50% in size
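Fission yeast RE007 carrying one integrated HIV-1 vpr copy, seeded at OD 0.01 in PMG+AL medium with 23 nL pinned compound. Grown 24 h at 30 degrees; viability read by BacTiter-Glo luminescence after 5 min.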
HCV inh: inhibitors of hepatitis C virus infection | Huh7.5.1 HCVcc-Cre infection, luciferase reporter, 44 h | Potency, µM (doses to about 41.8 µM), hits mostly inhibitors | hit rate 3.4% among 340,000 | AID 651820
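A cell-based infection assay in which seeded cells (1,000 per well) receive test compound after 4 h, are inoculated with HCVcc-Cre at approximately 0.5 moi, and are incubated 44 h before luminescence detection.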
Lassa entry inh: inhibitors of Lassa virus binding or cell entry; AID 540256; Potency, µM (doses to about 37.9 µM), actives largely listed as inhibitors; hit rate 1.2% among 300,000; Lassa virus pseudotype entry inhibition, cell reporter; calls by dose curve; tested in HEK293 cells; note: nearly all actives have a fitted effect of over 50% in size
MARV entry inh: Marburg virus entry inhibition. hit rate 1.8% among 300,000. Potency, µM (series often up to 37.8 µM), usual class: inhibitors. Marburg virus pseudotyped entry inhibition, cell reporter; calls by dose curve; tested in HEK293 cells
FMDV inh: blocks foot and mouth disease virus | Potency, µM (series often up to 57.9 µM), actives largely listed as inhibitors | AID 1159524 | FMDV antiviral cell-based qHTS | hit rate 1.2% among 410,000; calls by dose curve; tested in HEK293T cells; note: read-out not given here; nearly all actives have a fitted effect of over 45% in size
Sm TGR block: blocks Schistosoma mansoni thioredoxin glutathione reductase; purified TGR, DTNB reduction, TNB absorbance 405 nm; Potency, µM (top dose mostly 114 µM), hits mostly inhibitors; hit rate 3% among 360,000; Q962Y6; note: nearly all actives have a fitted effect of over 60% in size
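Kinetic colorimetric format: TGR-catalysed, NADPH-driven DTNB reduction monitored via TNB absorbance. Enzyme dispensed at 20 nM; compound exposure 15 min at room temperature before reaction start.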
Large screens that a line does not name were inactive; ! = not confirmed by another sample. Compounds with a hit are over-represented: about 7.2% of the library has one in this group of screens. Unless noted, calls come from the whole dose curve; as a rule, active = well fitted curve in the direction sought with a large enough effect; inconclusive = small, poorly fitted or top-dose-only effect, or another doubt; inactive = no such curve, though single readings can be large; an effect the other way counts as inactive or inconclusive.

Cc1ccc(S(=O)(=O)N2Cc3cnnn3-c3ccccc3C2C#N)cc1 (configuration not stated)	none (no result: Lassa entry inh, MARV entry inh, Sm TGR block)
C/C(=C\C(=O)c1ccc(C)cc1)Nc1cccc(O)c1	HCV inh 13µM
O=C(CCc1ccccc1)NC(NC(=S)Nc1ccc(Cl)cc1)C(Cl)(Cl)Cl (configuration not stated)	Lassa entry inh inconclusive, MARV entry inh 11µM
CC(=O)Nc1ccc(S(=O)(=O)N2Cc3cnnn3-c3ccccc3C2C#N)cc1 (configuration not stated)	HCV inh 0.32µM (no result: Lassa entry inh, MARV entry inh, Sm TGR block)
CC(C)(C)C(=O)/C(=C\c1ccc([N+](=O)[O-])cc1)n1cncn1	HCV inh 3.2µM, Sm TGR block 2.2µM (no result: RE007 growth inh, Lassa entry inh, MARV entry inh, FMDV inh)
CC(=O)c1cccc(NS(=O)(=O)c2ccc(N/C=C\C(=O)c3ccc(C)cc3)cc2)c1	HCV inh inconclusive, MARV entry inh inconclusive, FMDV inh inconclusive
Cc1ccc(C)c(CNC(=O)c2ccc3c(c2)nc2n3CCCCC2)c1	Lassa entry inh 7.9µM (no result: RE007 growth inh, HCV inh, MARV entry inh)
Cc1cnc(CNc2ncncc2-c2c(C)noc2C)cn1	none (no result: RE007 growth inh, HCV inh, Lassa entry inh, MARV entry inh, Sm TGR block)
Cc1ccc(/C=C/C(=O)NCCc2ccccc2)o1	MARV entry inh inconclusive, Sm TGR block 3.2µM
Cn1c(C(=O)OCC(=O)NCc2ccco2)cc2sccc21	Lassa entry inh inconclusive, Sm TGR block 50µM (no result: FMDV inh)
O=C(CSc1c2c(nc3cc(Cl)ccc13)CCCC2)N1CCN(c2ccccc2F)CC1	FMDV inh inconclusive (no result: RE007 growth inh, HCV inh)
Cc1cccc(C)c1NC(=O)CSCc1cnn(-c2ccccc2)c1-n1cccc1	MARV entry inh inconclusive (no result: RE007 growth inh, HCV inh)
O=C(O)CCCNC(=O)/C=C/c1ccco1	Lassa entry inh inconclusive, Sm TGR block 4.5µM
C=Cc1ccc(COc2ccc3oc(-c4ccccc4)c(C(=O)OCC)c3c2)cc1	none (no result: RE007 growth inh, HCV inh)
COc1ccc(CN2Cc3cnnn3-c3ccccc3C2c2ccccc2)cc1 (configuration not stated)	HCV inh 1.3µM (no result: Lassa entry inh, MARV entry inh, Sm TGR block)
Cc1cc(Cl)ccc1-n1c(CCC(=O)O)ccc1-c1cccs1	Sm TGR block 28µM (no result: RE007 growth inh, HCV inh)
CCOC(=O)c1ccc(S(=O)(=O)N2CCN(Cc3cc4c(cc3O)OCO4)CC2)cc1	MARV entry inh inconclusive, Sm TGR block 0.35µM
CCOC(=O)Cn1c(-c2cccs2)cc2cc(Cl)ccc21	Lassa entry inh inconclusive (no result: RE007 growth inh, HCV inh)
Cc1nnc(SCC(=O)Nc2ccc(Br)cc2)[nH]c1=O	MARV entry inh inconclusive (no result: RE007 growth inh, HCV inh)
O=C(O)CCC(=O)Nc1ccc(N=Nc2ccccc2)cc1	none
Cc1ccc(C)c(N2CCN(C(=O)c3cc4c(=O)oc5ccccc5c4s3)CC2)c1	MARV entry inh inconclusive, Sm TGR block 89µM (no result: RE007 growth inh, HCV inh)
C/C(=N/O)C(=O)NCCCNCCCN(C)C	none (no result: RE007 growth inh, HCV inh, Lassa entry inh, FMDV inh, Sm TGR block)
CC(=O)c1cccc(NS(=O)(=O)c2ccc(N/C=C/C(=O)c3ccc(F)cc3)cc2)c1	HCV inh 11µM, Lassa entry inh inconclusive, FMDV inh inconclusive
COc1cccc(NC(=O)CSCn2nnc3c(=O)[nH]c(Cc4ccc(F)cc4)nc32)c1	MARV entry inh inconclusive (no result: RE007 growth inh, HCV inh)
COc1ccc(-c2ccc(CCC(=O)O)n2-c2ccc(Cl)cc2C)cc1	MARV entry inh inconclusive, Sm TGR block 40µM (no result: RE007 growth inh, HCV inh)
Cc1ccc(/C=C/C(=O)OCC(=O)NC(C)c2ccccc2)o1 (configuration not stated)	Sm TGR block 35µM (no result: Lassa entry inh, MARV entry inh)
COc1ccc(C2=Nc3ccc(F)cc3NC(c3cccc(C(F)(F)F)c3)=N2)cc1	Sm TGR block inconclusive (no result: RE007 growth inh, HCV inh)
CC(C)(C)c1ccc(C(=O)NC(=O)COC(=O)c2ccco2)cc1	none
CC(C)CC(=O)NC(NC(=S)Nc1ccccc1)C(Cl)(Cl)Cl (configuration not stated)	MARV entry inh inconclusive (no result: Lassa entry inh)
Cc1ccc(Cl)cc1-n1c(CCC(=O)O)ccc1-c1cccs1	Sm TGR block 40µM (no result: RE007 growth inh, HCV inh)
Cc1c(Cl)cccc1-n1c(CCC(=O)O)ccc1-c1cccs1	Sm TGR block 40µM (no result: RE007 growth inh, HCV inh)

High-throughput results: PubChem BioAssay, National Center for Advancing Translational Sciences (NCATS)
